Results: PubChem BioAssay
Calls of active or inactive are those of the source.

Columns and labels:
[1] = small molecules captured by biotinylated probe aFSTL3 – biochemical, small-molecule microarray, fluorescence 635/667, stem cell growth factor project, primary screen (AID 1064); settings: higher = more signal;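 note: measures binding of the biotinylated anti-FSTL3 antibody to printed compounds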
[2] = binders from COS7 lysate, DM2A8 probe, primary screen, torsin A project, cell lysate, small-molecule microarray, fluorescence 635/667 (AID 1065); settings: higher = more signal, COS7 lysate expressing mutant human TOR1A
[3] = small molecules captured by biotinylated probe aFGF2 – biochemical, small-molecule microarray, fluorescence 635/667, stem cell growth factor project, primary screen (AID 1067); settings: higher = more signal;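 note: measures binding of biotinylated aFGF2 protein to printed compounds on slides; z-score merges feature fluorescence and signal-to-noise across triplicate slides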
[4] = small molecules captured by biotinylated probe aFGF10 – biochemical, small-molecule microarray, fluorescence 635/667, stem cell growth factor project, primary screen (AID 1071); settings: higher = more signal;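 note: score merges 667 nm spot intensity and signal to noise from triplicate slides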
[5] = biological target: Neurogenic locus notch homolog protein 2 (Homo sapiens) (UniProt Q04721); experiment: small molecules binding Notch2 protein – biochemical, small-molecule microarray, 635 nm fluorescence, stem cell growth factors, primary screen (AID 1073); settings: higher = more signal
[6] = biological target: Pro-neuregulin-1, membrane-bound isoform (Homo sapiens) (UniProt Q02297); experiment: small molecules binding neuregulin-1 protein – biochemical, small-molecule microarray, fluorescence 635/667, psychiatric disease protein project, primary screen (AID 1075); settings: NRG1 binding, 635 nm fluorescence, higher = more signal;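 note: score combines 667 nm spot fluorescence with signal to noise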
Chain of Pro-neuregulin-1, membrane-bound isoform (Homo sapiens) (Q02297 whole entry, looked up, the tested form may be a part, canonical isoform): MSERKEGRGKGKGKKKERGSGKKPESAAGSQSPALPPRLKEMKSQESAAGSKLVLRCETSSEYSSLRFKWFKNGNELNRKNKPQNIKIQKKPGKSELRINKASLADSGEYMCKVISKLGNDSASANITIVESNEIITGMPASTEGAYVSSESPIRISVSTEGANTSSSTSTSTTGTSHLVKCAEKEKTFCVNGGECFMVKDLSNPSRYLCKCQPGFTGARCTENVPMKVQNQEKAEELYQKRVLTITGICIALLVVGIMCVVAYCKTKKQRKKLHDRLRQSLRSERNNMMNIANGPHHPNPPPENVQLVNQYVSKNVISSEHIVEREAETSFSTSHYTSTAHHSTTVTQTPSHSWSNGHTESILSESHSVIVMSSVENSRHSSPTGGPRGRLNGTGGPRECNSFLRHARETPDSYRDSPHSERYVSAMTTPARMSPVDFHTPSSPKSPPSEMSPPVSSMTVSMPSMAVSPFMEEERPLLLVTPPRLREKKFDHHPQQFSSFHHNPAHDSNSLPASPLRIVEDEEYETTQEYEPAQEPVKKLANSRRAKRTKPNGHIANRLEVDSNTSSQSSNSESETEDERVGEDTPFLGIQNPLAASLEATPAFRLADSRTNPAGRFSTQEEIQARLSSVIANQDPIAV

[7] = test system: Neuregulin-1 EGF-like domain; experiment: small molecules binding NRG1 EGF domain – biochemical, small-molecule microarray, 635 nm fluorescence, primary screen (AID 1081); settings: higher = more signal;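 note: binding of the protein to compounds printed on small-molecule microarray slides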
[8] = FRG1 expression reporter modulators in myotubes – cell-based, C2C12 myotubes, firefly/Renilla luciferase, luminescence, FRG1 inhibition for FSHD, primary screen (AID 1084); settings: FRG1 promoter luciferase, higher = more signal, called active from +8 up or from −8 down
[9] = small molecules captured by biotinylated probe aFST – biochemical, small-molecule microarray, fluorescence 635/667, stem cell growth factor project, primary screen (AID 1086); settings: higher = more signal;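 note: score merges 667 nm fluorescence with signal-to-noise of each printed compound spot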
[10] = binders of probe aHhip on microarray, primary screen, stem cell growth factor project, biochemical, small-molecule microarray, fluorescence 635/667 (AID 1087); settings: higher = more signal;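 note: score merges spot fluorescence at 667nm with spot signal to noise ratio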
[11] = test system: PRMT1 (protein arginine N-methyltransferase 1); experiment: small molecules binding arginine methyltransferase PRMT1 – biochemical, small-molecule microarray, 635 nm fluorescence, primary screen (AID 1088); settings: higher = more signal;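 note: binding of Prmt1 protein to compounds spotted on small-molecule microarray slides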
[12] = growth effects on S. cerevisiae YJM789 – YJM789 clinical isolate, OD600, 24 h, basal, primary screen (AID 1089); settings: higher = more signal, called active from +8 up or from −8 down;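 note: growth of clinical yeast isolate S. cerevisiae YJM 789 seeded 1000 cells per well; test concentration not given here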
[13] = S. pombe growth modifiers, basal conditions – strain 972, OD600, 24 h, no modulator, primary screen (AID 1090);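 note: basal condition with compound alone and no growth modifier present; test concentration not given here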; settings: S. pombe 972 growth, higher = more signal, called active from +8 up or from −8 down
[14] = budding yeast growth modifiers under rapamycin – strain BY4716, OD600, 96 h, primary screen (AID 1091); note: test concentration not given here; settings: S. cerevisiae BY4716 + rapamycin, higher = more signal, called active from +8 up or from −8 down
[15] = biological target: Torsin-1A-interacting protein 2 (Homo sapiens) (UniProt Q8NFQ8); experiment: small molecules binding lysate-expressed LULL1 – cell lysate, human LULL1 lysate, 635/667 nm fluorescence, primary screen (AID 1092); settings: small-molecule microarray, hLULL1 lysate binding, 635 nm fluorescence; higher = more signal;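 note: probe is lysate of COS7 cells overexpressing human LULL1; score merges per-feature 667 nm fluorescence with signal-to-noise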
Chain of Torsin-1A-interacting protein 2 (Homo sapiens) (Q8NFQ8 whole entry, looked up): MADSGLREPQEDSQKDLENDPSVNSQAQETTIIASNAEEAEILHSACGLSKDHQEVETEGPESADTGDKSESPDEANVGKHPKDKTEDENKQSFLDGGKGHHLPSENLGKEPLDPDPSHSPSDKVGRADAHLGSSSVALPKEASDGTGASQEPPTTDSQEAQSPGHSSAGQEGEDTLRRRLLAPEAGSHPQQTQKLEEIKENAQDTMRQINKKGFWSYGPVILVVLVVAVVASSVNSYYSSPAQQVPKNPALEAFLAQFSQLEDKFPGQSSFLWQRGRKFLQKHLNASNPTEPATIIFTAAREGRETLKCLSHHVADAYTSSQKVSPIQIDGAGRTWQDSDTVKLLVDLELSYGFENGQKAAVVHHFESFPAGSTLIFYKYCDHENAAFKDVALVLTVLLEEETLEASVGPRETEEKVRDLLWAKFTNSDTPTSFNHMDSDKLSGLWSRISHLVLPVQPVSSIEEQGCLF

[16] = optical density change of DRC41 E. coli – strain DRC41, OD650, 24 h, E. coli filamentation project, primary screen (AID 1093);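 note: MC1000 strain lacking acrAB efflux and sulA so SOS filamentation is blocked; test concentration not given here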; settings: E. coli DRC41 growth, higher = more signal, called active from +8 up or from −8 down
[17] = probe aLefty2 binding to arrayed compounds – biochemical, biotinylated probe, 635/667 nm fluorescence, primary screen (AID 1094); settings: small-molecule microarray, higher = more signal;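 note: score merges spot fluorescence near 667 nm with spot signal-to-noise ratio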
[18] = test system: Noggin (protein binding on small-molecule microarray); experiment: small molecules binding Noggin protein – biochemical, 635/667 nm fluorescence, primary screen (AID 1095); settings: 635 nm fluorescence, higher = more signal;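 note: score merges 667 nm feature fluorescence with signal to noise over triplicate slides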
[19] = biological target: Neurogenic locus notch homolog protein 3 (Homo sapiens) (UniProt Q9UM47); experiment: small molecules binding NOTCH3 protein – biochemical, 635/667 nm fluorescence, primary screen (AID 1096); settings: small-molecule microarray, 635 nm fluorescence, higher = more signal
Chain of Neurogenic locus notch homolog protein 3 (Homo sapiens) (Q9UM47 whole entry, looked up): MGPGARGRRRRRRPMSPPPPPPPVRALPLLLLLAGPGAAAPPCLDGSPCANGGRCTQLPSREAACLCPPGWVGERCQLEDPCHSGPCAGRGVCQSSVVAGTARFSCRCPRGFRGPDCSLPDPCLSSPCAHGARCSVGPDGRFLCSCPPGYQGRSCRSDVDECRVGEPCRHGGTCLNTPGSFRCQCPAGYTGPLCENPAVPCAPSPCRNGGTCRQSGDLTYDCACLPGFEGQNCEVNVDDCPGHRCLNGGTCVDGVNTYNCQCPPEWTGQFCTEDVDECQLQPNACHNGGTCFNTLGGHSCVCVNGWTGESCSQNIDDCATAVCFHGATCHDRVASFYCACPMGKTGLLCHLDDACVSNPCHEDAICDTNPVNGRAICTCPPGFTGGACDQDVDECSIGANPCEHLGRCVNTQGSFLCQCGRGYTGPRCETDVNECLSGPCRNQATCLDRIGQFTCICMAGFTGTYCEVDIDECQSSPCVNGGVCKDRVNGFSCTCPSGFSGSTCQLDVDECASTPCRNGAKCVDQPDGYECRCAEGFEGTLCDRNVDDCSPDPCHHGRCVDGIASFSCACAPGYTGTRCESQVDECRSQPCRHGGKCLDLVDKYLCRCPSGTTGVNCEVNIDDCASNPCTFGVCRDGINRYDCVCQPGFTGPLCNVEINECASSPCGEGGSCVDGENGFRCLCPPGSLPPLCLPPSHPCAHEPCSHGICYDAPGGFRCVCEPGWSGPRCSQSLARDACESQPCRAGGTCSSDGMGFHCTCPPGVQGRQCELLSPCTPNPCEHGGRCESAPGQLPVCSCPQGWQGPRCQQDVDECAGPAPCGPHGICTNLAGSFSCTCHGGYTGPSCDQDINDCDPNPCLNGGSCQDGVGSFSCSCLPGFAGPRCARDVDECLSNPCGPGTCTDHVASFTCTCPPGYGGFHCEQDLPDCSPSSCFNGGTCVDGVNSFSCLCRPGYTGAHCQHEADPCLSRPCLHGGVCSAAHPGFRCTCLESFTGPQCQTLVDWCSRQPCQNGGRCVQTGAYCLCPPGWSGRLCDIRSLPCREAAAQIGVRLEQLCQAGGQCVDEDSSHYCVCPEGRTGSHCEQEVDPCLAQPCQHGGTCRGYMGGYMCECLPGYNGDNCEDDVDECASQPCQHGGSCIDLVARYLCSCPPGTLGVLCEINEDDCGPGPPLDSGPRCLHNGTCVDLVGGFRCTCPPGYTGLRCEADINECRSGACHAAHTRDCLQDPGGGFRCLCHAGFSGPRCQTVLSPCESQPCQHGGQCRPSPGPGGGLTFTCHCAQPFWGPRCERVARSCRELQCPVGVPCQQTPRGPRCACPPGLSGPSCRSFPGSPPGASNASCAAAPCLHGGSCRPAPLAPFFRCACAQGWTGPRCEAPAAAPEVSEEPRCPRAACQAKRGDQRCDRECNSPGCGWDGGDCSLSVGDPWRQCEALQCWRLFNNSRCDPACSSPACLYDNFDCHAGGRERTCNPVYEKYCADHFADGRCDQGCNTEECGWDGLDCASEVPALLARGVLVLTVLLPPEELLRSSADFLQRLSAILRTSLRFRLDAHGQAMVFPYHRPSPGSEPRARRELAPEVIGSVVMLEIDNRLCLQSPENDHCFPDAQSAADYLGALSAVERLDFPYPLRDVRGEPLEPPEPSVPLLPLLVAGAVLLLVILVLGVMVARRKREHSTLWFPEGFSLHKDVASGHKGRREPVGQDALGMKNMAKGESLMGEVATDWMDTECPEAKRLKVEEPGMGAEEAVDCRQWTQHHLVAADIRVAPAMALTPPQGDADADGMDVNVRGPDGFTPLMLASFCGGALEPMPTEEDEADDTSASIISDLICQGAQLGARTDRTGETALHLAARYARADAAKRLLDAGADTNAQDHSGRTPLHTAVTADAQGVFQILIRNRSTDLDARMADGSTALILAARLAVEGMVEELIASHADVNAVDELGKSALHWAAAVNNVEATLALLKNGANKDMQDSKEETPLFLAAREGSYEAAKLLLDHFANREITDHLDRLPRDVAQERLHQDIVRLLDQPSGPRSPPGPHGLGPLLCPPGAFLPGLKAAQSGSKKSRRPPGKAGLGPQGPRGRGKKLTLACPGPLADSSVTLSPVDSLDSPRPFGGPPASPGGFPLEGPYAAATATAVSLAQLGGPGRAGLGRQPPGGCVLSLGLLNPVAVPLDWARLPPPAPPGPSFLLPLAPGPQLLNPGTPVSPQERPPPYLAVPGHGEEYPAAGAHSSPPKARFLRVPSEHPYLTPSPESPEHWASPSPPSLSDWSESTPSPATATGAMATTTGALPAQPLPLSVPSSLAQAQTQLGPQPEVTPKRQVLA

[20] = probe aEGFR binding to arrayed compounds – biochemical, biotinylated probe, 635/667 nm fluorescence, primary screen (AID 1097); settings: small-molecule microarray, higher = more signal;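 note: probe is a biotinylated anti-EGFR antibody binding compounds printed on slides; score combines fluorescence near 667 nm and signal to noise of each spot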

With `CC1(C)C(=O)C(c2ccccc2)=C2CN3C(=O)N(CCc4ccccc4)C(=O)C3(Cc3ccccc3)C=C21` (stereo not given) the composite z-score [1] was 0.0442, the composite z-score [2] was -0.219 and the composite z-score [3] was -0.0465. The composite z-score [4] was 0.235, the composite z-score [5] was 1.63 and the composite z-score [6] was 0.328. The composite z-score [7] was 0.949, the z-score [8] was 0.586 (inactive) and the composite z-score [9] was 1.15. For the same compound, the composite z-score [10] was -0.11, the composite z-score [11] was -0.377 and the z-score [12] was 0.672 (inactive). The z-score [13] was 2.28 (inactive), the z-score [14] was 5.82 (inactive) and the composite z-score [15] was 2.83. For the same compound, the z-score [16] was -0.723 (inactive), the composite z-score [17] was 0.336 and the composite z-score [18] was -0.264. The composite z-score [19] was 1.12 and the composite z-score [20] was 0.164.
In the case of `CCCCC(=C=CC[C@H](O)c1ccccc1OCCO)C[C@H](O)c1cc(Cl)cc(Cl)c1O`, the composite z-score [1] is reported as -0.114, the composite z-score [2] is reported as -0.257 and the composite z-score [3] is reported as -0.0628. It also gave a composite z-score [4] of 0.583, a composite z-score [5] of 0.151 and a composite z-score [6] of 0.371. The composite z-score [7] was 1.1, the z-score [8] was -2.37 (inactive) and the composite z-score [9] was 0.0025. The composite z-score [10] was -0.226, the composite z-score [11] was 1.1 and the z-score [12] was 0.906 (inactive). The z-score [13] was -1.33 (inactive), the z-score [14] was 0.32 (inactive) and the composite z-score [15] was 1.3. The z-score [16] was -0.144 (inactive), the composite z-score [17] was -0.118 and the composite z-score [18] was 0.453. For the same compound, the composite z-score [19] was 0.224 and the composite z-score [20] was -0.163.
`C=CCC(OC(C)=O)[C@@H]1[C@@H](N(Cc2cc3ccccc3o2)C(=O)c2ccc(-c3ccccc3)cc2)c2cc(OCCCO)ccc2N1C(=O)Cc1ccc2ccccc2c1` (stereo not given in full) showed a composite z-score [1] of 0.179, a composite z-score [2] of -0.499 and a composite z-score [3] of -0.0428. The composite z-score [4] was 0.101, the composite z-score [5] was -0.14 and the composite z-score [6] was -0.0892. The composite z-score [7] was -0.5, the z-score [8] was -1.28 (inactive) and the composite z-score [9] was 0.261. For the same compound, the composite z-score [10] was 0.17, the composite z-score [11] was -0.598 and the z-score [12] was 1.06 (inactive). The z-score [13] was 0.263 (inactive), the z-score [14] was 1.49 (inactive) and the composite z-score [15] was 0.898. The z-score [16] was 0.0672 (inactive), the composite z-score [17] was -0.166 and the composite z-score [18] was -0.125. For the same compound, the composite z-score [19] was -0.376 and the composite z-score [20] was -0.166.
`C=CCOC(=O)[C@@H]1[C@H]2C(=O)O[C@H](c3ccccc3)[C@H](c3ccccc3)N2[C@H](c2ccc(OCCOC(=O)[C@H]3C[C@H]4C(=O)N[C@@H](Cc5ccccc5)C(=O)N4[C@H]3c3ccc(O)cc3)cc2)[C@@]12C(=O)Nc1ccc(I)cc12` gave a composite z-score [1] of -0.248, a composite z-score [2] of 1.33 and a composite z-score [3] of -0.0939. It also gave a composite z-score [4] of 0.459, a composite z-score [5] of 1.11 and a composite z-score [6] of 0.846. The composite z-score [7] was 1.3, the z-score [8] was 1.16 (inactive) and the composite z-score [9] was 0.248. The composite z-score [10] was -0.0994, the composite z-score [11] was 1.54 and the z-score [12] was 2.61 (inactive). The z-score [13] was -1.76 (inactive), the z-score [14] was 0.88 (inactive) and the composite z-score [15] was 1.83. The z-score [16] was -1.96 (inactive), the composite z-score [17] was -0.0879 and the composite z-score [18] was 0.906. For the same compound, the composite z-score [19] was 1.09 and the composite z-score [20] was 0.128.
Work on `COCCCNC(=O)[C@@]1(Sc2ccc(C)cc2)CC(=O)N(Cc2ccccc2)[C@@H]1c1ccc(CO)cc1` yielded a composite z-score [1] of 0.178, a composite z-score [2] of 0.685 and a composite z-score [3] of 0.0431. It also gave a composite z-score [4] of 0.738, a composite z-score [5] of -0.774 and a composite z-score [6] of 0.505. For the same compound, the composite z-score [7] was -0.233, the z-score [8] was -1.53 (inactive) and the composite z-score [9] was -0.217. For the same compound, the composite z-score [10] was 0.0347, the composite z-score [11] was 0.983 and the z-score [12] was -0.0867 (inactive). The z-score [13] was 0.163 (inactive), the z-score [14] was -0.455 (inactive) and the composite z-score [15] was 2.66. The z-score [16] was -0.0977 (inactive), the composite z-score [17] was -0.27 and the composite z-score [18] was -0.408. It also gave a composite z-score [19] of -0.0703 and a composite z-score [20] of 0.03.
